# Source: ChEMBL document CHEMBL1157539, “Thousands of chemical starting points for antimalarial lead identification” (Nature, 2010)
# What was measured:
# Type in all cases: functional
# Plasmodium falciparum [1] = assay: GSK_TCMDC: Inhibition of Plasmodium falciparum 3D7 in whole red blood cells, using parasite LDH activity as an index of growth. Test compounds present at 2uM
# Plasmodium falciparum [2] = assay: GSK_TCMDC: Inhibition of Plasmodium falciparum Dd2 in whole red blood cells, using parasite LDH activity as an index of growth. Test compounds present at 2uM
# HepG2 = assay: GSK_TCMDC: Percent inhibition of human HepG2 cell line. Test compounds present at 10uM.
Structure (SMILES),Inhibition (Plasmodium falciparum [1]) [%],Inhibition (Plasmodium falciparum [2]) [%],Inhibition (HepG2) [%]
O=C(O)C(F)(F)F.O=S(=O)(NCCN1CCCC1)c1cccc(-c2ccc(CNCc3ccsc3)cc2)c1,100,31,33
CNC(=O)COC(=O)c1c2c(nc3ccccc13)C(=Cc1ccc3c(c1)OCO3)CCC2,83,36,7
O=C(O)C(F)(F)F.OCCN1CCN(Cc2ccc(-c3ccc(-c4nc5cc(C(F)(F)F)ccc5[nH]4)s3)cc2)CC1,100,99,65
O=c1c(Br)c(C(F)(F)F)[nH]c2ccc(Oc3ccccc3)cc12,91,17,6
Fc1cccc(C=NNc2ccnc3cc(Cl)ccc23)c1,99,91,6
COc1ccccc1NS(=O)(=O)c1cc(C(=O)Nc2ccc(N3CCOCC3)c(S(=O)(=O)Nc3ccccc3Cl)c2)ccc1Cl,97,25,0
COc1ccc2nccc([C@@H](O)CN3CCC(NCc4ccc5cccc(O)c5n4)CC3)c2n1.CS(=O)(=O)O,94,13,8
CCOc1cc(C(=O)NC2CCN(Cc3ccccc3)C2)ccc1-c1nc2cc(Cl)ccc2[nH]1 (centres undefined),98,60,7
Cc1cc(=NN=Cc2ccccc2)c2cc(F)ccc2[nH]1,100,94,11
CN(C)CCOc1ccc(N2CCN(CCCCNC(=O)c3ccc(NC(=O)c4ccc(Cl)cc4)cc3)CC2)cc1,99,98,13
COc1ccc(CNC2CCN(C)CC2)cc1-c1cccc(S(=O)(=O)NCc2ccccc2)c1.O=C(O)C(F)(F)F,100,7,43
Br.N=C(N)c1ccc(C(=O)Nc2cccc(C(=N)N)c2)cc1,88,82,13
CN(Cc1ccc(-c2ccc(C(F)(F)F)cc2)cc1)C(=O)Cn1c(CCc2cccc(F)c2F)nc(=O)c2ccc(N3CCN(CCN4CCCCC4)CC3)nc21.O=C(O)C(O)C(O)C(=O)O,100,100,100
Cc1nnc2c(N(C(=O)NCCc3ccccc3)C(=O)NCCc3ccccc3)cc3cc(Cl)ccc3n12,91,34,0
O=C(Nc1ccc(Cl)cc1Cl)NC1CCN(CCCCCNC(=O)C2CC2c2ccc(Cl)c(Cl)c2)CC1 (centres undefined),100,30,67
O=C(OCc1ccccn1)c1nc2ccccc2[nH]1,92,97,63
Cc1ccc(CON2C(=N)N=C(N)NC2(C)C)cc1C.Cl,92,88,64
Cc1cccc2nc(-c3cccc(-c4cccc(NC(=O)c5csnn5)c4)c3)[nH]c12,98,49,10
COc1ccc(-c2ccc(NC(=O)c3ccc(C#N)cc3)cc2)cc1CN(C)CCO.O=C(O)C(F)(F)F,99,44,41
CN(CCC1CCN(C(=O)/C=C/c2ccc(Cl)c(Cl)c2)CC1)C1CCC(c2c[nH]c3ccccc23)CC1 (centres undefined),87,9,57
COC(=O)c1ccc(N2CCN(CCCCNC(=O)c3ccc(NC(=O)c4ccc(Cl)cc4)cc3)CC2)c(OC)c1,82,1,11
COc1ccc2nccc([C@@H](O)CN3CCC(NCc4cc5sccc5nc4C(F)(F)F)CC3)c2c1.O=C(O)C(=O)O,89,67,22
Cc1cccc2nc(-c3ccc(-c4ccc(CN5CCN(CCO)CC5)cc4)s3)[nH]c12.O=C(O)C(F)(F)F,92,47,34
CCCC(=O)c1cnc2c(I)cccc2c1Nc1ccccc1C,90,26,7
CC(C)n1ncc2c(C(=O)N3CCCCCC3)cc(-c3ccccc3)nc21,97,42,0
NC(=O)c1ccsc1NC(=O)CNC(c1ccccc1)c1ccccc1,88,37,8
OC(CNCc1ccccc1)c1cc(OCc2ccccc2)cc(OCc2ccccc2)c1 (centres undefined),98,76,0
O=C(NCCN1CCC(c2ncc(-c3ccccc3)o2)CC1)c1ccc(NC(=O)c2ccc(Cl)cc2)cc1,100,80,32
